This is an account of results in ChEMBL document CHEMBL3988442, “University of Dundee, Small-Polar-MMV Screening Library” (2021).

For the assay, the system named is Leishmania donovani. In words: Leishmania intramacrophage assay. Also on record: scale not given: in the data most compounds retested in dose-response had high values. It is filed as functional, organism-based.

In all, about 69,000 compounds went through this assay and about 1,000 (1.4%) showed an effect of 50% or more. The sample as a whole holds a higher share of strong results than the screen did.

For the molecule `CC(=O)NCc1nnn2c1CN(c1ncc(C)cn1)CCC2`, under “30.3 µM, […]”, the “Percent Effect” value is listed as 22.68%. On the same count and under the same terms, then `O=C(NC[C@]12COC[C@H]1CN(Cc1nccs1)C2)c1cscn1.O=C(O)C(F)(F)F`, with 14.84%; and `Cl.c1cc(NCc2ccncc2)nc(C2CCCNC2)c1` (configuration not stated), with 20.7%; and `CCOCCC(=O)NC(Cc1ccc(C)cc1)c1ccccn1` (configuration not stated), with 16.59%. On to `CC(C)CNc1nc2c(cc1C(=O)NCC1CC1)CCNCC2`, for which, for the setting “30.3 µM, […]”, the “Percent Effect” value was 79%. Still for that read-out and setting: then `CCn1nccc1CN(C)C(=O)Cn1nc(C)cc1C`, with 19.68%; and `Cc1ccc(-c2cc(C(F)(F)F)nc(N3CCOCC3)n2)s1`, with 2.404%; and `CCCC(C(=O)NC1CCN(S(C)(=O)=O)CC1)n1cccc1` (configuration not stated), with 18.03%. The same measure, in the same setting: then `CCCc1ccc(C(C)Nc2ncnc3c2CCNC3)cc1` (configuration not stated), with 81.31%; and `CC(C)(C)NC(=O)C1CSCN1S(=O)(=O)c1ccccc1F` (configuration not stated), with -3.758%. Consider `O=C(NCCc1cccs1)[C@H]1CO[C@H]2CCN(CC3CC3)C[C@H]2C1.O=C(O)C(F)(F)F`, for which the “Percent Effect” value (30.3 µM, […]) was found to be 18.2%. The same measure, in the same setting: then `COc1ccccc1Cc1cncc(N2CC(C(=O)O)C2)n1.Cl`, with 35.18%. As to `CC(C)Nc1nc2c(cc1C(=O)NCC1CC1)CCNCC2.O=C(O)C(F)(F)F.O=C(O)C(F)(F)F`, the “Percent Effect” value (30 µM, 30.03 µM) is listed as 30.72%. On the same count and under the same terms, next, `CCN(C(=O)c1ccc(-n2ncc(C#N)c2N)cc1)C1CCCC1`: 36.15%. Turning to `Cc1cc(=O)[nH]c(-n2nc(C)c(CCC(=O)Nc3nc(C)cs3)c2C)n1`, the “Percent Effect” value (30.3 µM, […]) is 59.04%. On the same count and under the same terms, next, `Cc1ccc(CNC2(Cc3cc(CC(C)C)on3)COC2)o1`: -12.32%; `O=C(O)C(F)(F)F.O=C1CC2(CCCCN2CC2CC2)CN1c1ccccc1` (configuration not stated): 20.41%. On the same count and under the same terms, then `COCCN(CC1CC1)c1nc(CCN)nc2ccccc12`, with 14.22%; and `CNC(=O)c1ccnc(N2CCCC(COc3cccc(C)c3)C2)c1` (configuration not stated), with 30.74%.

`CS(=O)(=O)N1CCO[C@@H]2CN(C(=O)N3CCCC3)CC[C@@H]2C1`: the “Percent Effect” value (30.3 µM, […]) was 57.39%.

Take `CN1CCCC1(CCCc1cccnc1)C(=O)NCc1nccn1C` (configuration not stated): the “Percent Effect” value (30.3 µM, […]) amounted to 27.11%. As for `CCNC(=O)[C@@H]1C[C@H](N)CN1c1cc(C(F)(F)F)nc(N2CCCC2)n1`, the “Percent Effect” value (30.3 µM, […]) is given as 23.81%.

As for `Cc1c(-c2c(-c3ccccc3)ncn2[C@H](CO)C(=O)O)cnn1C`, where the note is “30.3 µM, […]”, the “Percent Effect” value is reported as 25.35%. The same measure, in the same setting: next, `CN1CC[C@@H]2[C@@H](CO[C@H]2CNC(=O)c2nccn2C)C1.O=C(O)C(F)(F)F`: 58.2%. In the case of `CS(=O)(=O)N1CCO[C@@H]2CN(C(=O)N3CCOCC3)CC[C@@H]2C1`, the “Percent Effect” value (30.3 µM, […]) amounted to 41.23%. In the case of `COc1ccc(F)cc1-c1ccccc1CC1(C(=O)O)CCOCC1`, the “Percent Effect” value (30.3 µM, […]) worked out at -18.67%. Still for that read-out and setting: then `Cc1nc(COC(=O)c2cccc3c2OCCO3)no1`, with 59.03%. Same read-out and setting: next, `COc1ccc(CN2CC[C@H](O)[C@@H]2Cc2cnn(C)c2)cc1.O=C(O)C(F)(F)F`: 36.9%. The same measure, in the same setting: next, `O=C(N1CCOCC1)N1CCc2ncnc(NC3CCC3)c2CC1.O=C(O)C(F)(F)F`: 14.85%. Take `CC(C)[C@H]1CN(CCCO)C[C@@H]1NC(=O)CCC(F)(F)F`: the “Percent Effect” value (30.3 µM, […]) was found to be -10.59%.

With `COCCN1CCCCC12CC(=O)N(c1ccccc1OC)C2.O=C(O)C(F)(F)F` (configuration not stated), the “Percent Effect” value (30.3 µM, […]) is listed as 20.15%.

Regarding `CN1CCN([C@@H]2CN(C(=O)CCOc3ccccc3)C[C@H]2O)CC1`, the “Percent Effect” value (30.3 µM, […]) is listed as 23.88%. As to `CC(=O)N[C@H]1CCN(c2nc(C)nc3c2c(C)nn3C)C1`, the “Percent Effect” value (30.3 µM, […]) is on record as 15.16%.

For `CCNC(=O)C1CCCN(c2ccc3ccc(F)cc3n2)C1` (configuration not stated), the “Percent Effect” value (30.3 µM, […]) is 4.617%. The same measure, in the same setting: then `CNC(=O)N1C[C@H]2N(c3ncccn3)CCC[C@@]2(C(=O)NCC2CC2)C1`, with 18.69%. Still for that read-out and setting: then `CC(C)CCNC(=O)c1c(-n2cnnn2)sc2c1CCCC2`, with -26.12%; and `c1ccc(Oc2ccc(OC34CCCN(CC3)C4)cc2)cc1` (configuration not stated), with 89.06%; and `Cc1[nH]c2c(F)cccc2c1CC(=O)N1CCCC(N)CC1` (configuration not stated), with -7.725%. The same measure, in the same setting: next, `Cc1ccc(SCCN(C)C(=O)c2cn([C@H]3CC[C@@H](N)CC3)nn2)cc1`: -26.18%; `CCCc1noc(C2CC(=O)N(C(C)(C)C)C2)n1` (configuration not stated): 13.52%; `C[C@@H]1CN(Cc2cccc(F)c2)C[C@]12CCN(Cc1cccnc1)C2=O.O=C(O)C(F)(F)F.O=C(O)C(F)(F)F`: -0.6911%. With `Cc1noc([C@@]23CCO[C@@H]2CCN(C(=O)C2CCOCC2)C3)n1`, the “Percent Effect” value (30 µM, 30.03 µM) is reported as -29.55%. As for `CN1CC(=O)N(c2ccccc2)CC12CCN(C(=O)c1cnccn1)C2.O=C(O)C(F)(F)F` (configuration not stated), the “Percent Effect” value (30.3 µM, […]) was 4.293%.

Turning to `CNc1nc(C(=O)N2C[C@H]3CC[C@@H]2CN(C2CCOCC2)C3)cs1`, where the note is “30.3 µM, […]”, the “Percent Effect” value is recorded as 4.94%.

Take `Cc1cc(C(=O)N2C[C@@H](C(=O)O)[C@H](c3ccccc3C)C2)c(C)o1`: the “Percent Effect” value (30 µM, 30.03 µM) amounted to -7.821%.

With `CN1CCCN(C(=O)c2nc3sccn3c2-c2ncc[nH]2)CC1`, the “Percent Effect” value (30.3 µM, […]) stood at 0.9103%.

In the case of `CC(C)C(=O)N1CC[C@H]2N(C)CC[C@@]2(C(=O)Nc2ccccc2)CC1`, for the setting “30.3 µM, […]”, the “Percent Effect” value stood at 56.37%. The same measure, in the same setting: next, `N#Cc1ccc(CN2C(=O)c3ccccc3CS2(=O)=O)cc1`: -16.87%; `Cn1cc(-c2cc(-c3cnn(C)c3)n(CC(=O)NC3CC3)n2)cn1`: -1.984%; `c1cncc(-c2noc(CNc3ncnc4c3CCNCC4)n2)c1`: 35.11%.

On to `CC(C)Nc1cccc(C(=O)NCC(O)c2cccc(F)c2)c1` (configuration not stated), for which, where the note is “30.3 µM, […]”, the “Percent Effect” value was 8.412%.

In the case of `CCc1nc(N)sc1C(=O)N1CCCC(CCc2ccccc2C)C1` (configuration not stated), where the note is “30 µM, 30.03 µM”, the “Percent Effect” value is reported as 59.23%.
